# Bioassay records: PubChem BioAssay, several laboratories
# Anthrax LF inh2 – blocks Bacillus anthracis lethal factor protease; inhibition, % at 10 µM; P15917; hit rate 0.12% among 360,000; multiplex microsphere protease cleavage assay, LF; further: plate controls were buffer without enzyme for full effect and enzyme alone for no effect
# MazF activator – increases E. coli MazEF RNase cleavage of RNA; P0AE70; FAM/BHQ RNA-DNA oligo cleavage fluorescence, 5 h; hit rate 0.32% among 350,000; activation, % at 20 µM; AID 504720; in the data active means activation above about 50%
# Target sequence (P0AE70 whole entry, looked up): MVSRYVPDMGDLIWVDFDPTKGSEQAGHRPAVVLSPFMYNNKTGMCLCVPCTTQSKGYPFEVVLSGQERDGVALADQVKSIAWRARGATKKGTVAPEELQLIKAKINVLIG
# Bead autofluor – compound fluorescence in toxin protease inhibitor counterscreen; compound autofluorescence counterscreen, microsphere flow cytometry; hits give high values; fluorescence intensity (test concentration not listed); hit rate 3.1% among 360,000; AID 624483; in the data active means fluorescence intensity above about 16000; inconclusive means no clear call, values can overlap the other calls
# BoNT A protease – blocks Botulinum neurotoxin A light chain protease; multiplex microsphere protease substrate cleavage, flow cytometry; hit rate 0.17% among 360,000; inhibition, % at 10 µM; further: plate controls were buffer without enzyme for full effect and enzyme alone for no effect
# BoNT-F LC inh – BoNT F light chain protease inhibition; Multiplex microsphere protease cleavage assay, flow cytometry; inhibition, % at 10 µM; hit rate 0.22% among 360,000; AID 588497; in the data active means inhibition above about 35%, passing the limit was not always enough; inconclusive means no clear call, values can overlap the other calls; further: plate controls were buffer without enzyme for full effect and enzyme alone for no effect
# Starred values were filed as active, the others as inactive; ? = inconclusive; . = no result given. Rows were chosen to be rich in hits. Some 3.7% of all compounds tested hit in one or more screens of this group. Unless noted, no stated cut-off is given here; in the data, active means inhibition above about 30%; inconclusive means no clear call, values can overlap the other calls; inactive means below that.
SMILES,Anthrax LF inh2,MazF activator,Bead autofluor,BoNT A protease,BoNT-F LC inh
O=C(Nc1ccc(S(=O)(=O)NCCc2ccccc2)cc1)c1ccncc1,4.5,-3.3,4361,9.0,16.3
COc1ccc(S(=O)(=O)NCCC(=O)NCc2ccc(F)cc2)cc1,0.5,-6.0,19366*,10.3,11.8
O=c1cc(CN2CCN(Cc3ccccc3)CC2)c2cc(Cl)ccc2o1,4.9,-6.1,3887,0.5,24.5
COCCNC(=O)C(C)Oc1ccccc1 (configuration not stated),-2.4,-4.4,2577,0.6,-6.3
COc1ccc(CN2CCCC(C(=O)N3CCCCC3)C2)c(OC)c1 (configuration not stated),-16.8,2.5,3846,-0.5,2.0
Cc1ccc(C(=S)NCS(=O)(=O)c2ccc(C)cc2)cc1,-1.7,2.3,23970*,-1.7,-4.3
COc1ccc(C(=O)c2[nH]c(N)c(C(=O)NCCc3c[nH]c4ccccc34)c2-c2ccccc2Br)cc1,-0.4,.,6056,0.0,-4.0
CCOC(=O)N1CCC(Nc2c(-c3ccccc3)c(=O)c2=O)CC1,0.1,4.3,20189*,1.3,5.3
C[C@H](NC(=O)[C@@H]1CCCN1C(=O)OC(C)(C)C)c1ccccc1,4.1,.,5714,-0.1,5.2
COc1ccc(N2C(=O)[C@@H]3Cc4ccccc4CN3C2=O)cc1,1.6,-2.9,3762,-0.2,-2.3
O=C1Nc2cc(Cl)ccc2C1(N1CCNCC1)C(F)(F)F (configuration not stated),-7.0,5.6,18877*,2.4,-0.6
Nc1c(-c2ccc(Cl)cc2)cnc2ncnn12,-0.6,-3.9,23393*,0.7,0.3
Cc1ccc(NC(=O)C(C)NS(=O)(=O)c2ccc(F)cc2)cc1C (configuration not stated),-1.7,0.7,2522,0.2,0.4
O=C(O)c1cc(S(=O)(=O)N2CCCCC2)ccc1F,-2.0,4.2,21594*,-2.9,-4.1
CNC[C@@H]1OCc2ccccc2-c2c(n(C)c3ccccc23)C(=O)N([C@H](C)CO)C[C@@H]1C,-4.3,3.5,3785,-0.5,-10.2
O=S(=O)(NCCSc1ccc(Cl)cc1)c1ccc(F)cc1,-2.1,2.0,16419*,-0.1,-3.7
O=C(Nc1ccc(Cl)cc1)N1CCN(c2ccc3nnc(-c4ccc(F)cc4)n3n2)CC1,-4.7,-13.1,17296*,-2.9,-8.0
CCOC(=O)C1C(=O)CC(=O)C(C(=O)OCC)C1c1ccc(O)cc1 (configuration not stated),1.9,7.7,2935,-0.3,-4.8
COc1ccccc1Cc1c(-c2cccc(Cl)c2)nc2ccc(Cl)cn12,1.5,.,9202,3.5,-0.4
COc1ccc(C2C(=O)N(C3CCCCCC3)CC(=O)N2Cc2ccccc2)cc1OC (configuration not stated),-2.1,1.6,19721*,1.4,-0.1
CCN(CC)S(=O)(=O)c1ccc(N2CCCCC2)c(NC(=O)/C=C/c2ccc(OC)c(OC)c2)c1,0.0,-1.3,2267,4.5,34.0
CC1CCCN(Cc2c(O)ccc3c(=O)c(-c4nc5ccccc5s4)c(N)oc23)C1 (configuration not stated),-3.9,-8.8,25322*,?,-10.2
COc1ccc(Nc2nnc(SCc3cc([N+](=O)[O-])cc4c3OCOC4)s2)cc1,-0.9,7.9,23675*,-0.6,-3.4
CC1CCCC(NC(=O)c2cccc(S(=O)(=O)N3CCOCC3)c2)C1C (configuration not stated),1.6,-3.7,2939,0.3,-2.1
CC(C)(C)c1cc(C(=O)Nc2ccccc2)ccn1,-1.9,-6.3,3895,-0.2,-8.6
SMILES,Anthrax LF inh2,MazF activator,Bead autofluor,BoNT A protease,BoNT-F LC inh
Cc1cc(S(=O)(=O)Nc2ccc(C(=O)NC3CC3)cc2)ccc1F,-1.7,12.7,3683,0.2,-2.8
COc1ccc(-c2cnc3ncnn3c2N)cc1,-0.5,1.4,2477,0.2,-3.7
CCOC(=O)/C(=C/C1=CC(=C/N(C)C)/C(=O)O1)C(C)=O,-8.0,-346.5,2895,-0.2,36.3*
COC(=O)CC(NC(=O)c1ccco1)c1cccc2ccccc12 (configuration not stated),-3.9,-3.1,5164,-1.0,-47.3
Nc1ccc2ncccc2c1,-20.5,1.1,17386*,?,16.7
Cc1ccc(S(=O)(=O)c2cc3c(=O)n4ccccc4nc3n(CCc3ccccc3)c2=N)cc1,1.4,71.7*,6600,0.8,9.1
Clc1cccc(N2CCNCC2)c1Cl,-0.4,5.0,19873*,1.0,-2.9
